Biological target: T1, Aspartate--tRNA(Asp/Asn) ligase (Mycobacterium tuberculosis (strain ATCC 25618 / H37Rv)) (UniProt P9WFW3); note: in the data most compounds retested in dose-response had high values
T1 sequence (whole entry): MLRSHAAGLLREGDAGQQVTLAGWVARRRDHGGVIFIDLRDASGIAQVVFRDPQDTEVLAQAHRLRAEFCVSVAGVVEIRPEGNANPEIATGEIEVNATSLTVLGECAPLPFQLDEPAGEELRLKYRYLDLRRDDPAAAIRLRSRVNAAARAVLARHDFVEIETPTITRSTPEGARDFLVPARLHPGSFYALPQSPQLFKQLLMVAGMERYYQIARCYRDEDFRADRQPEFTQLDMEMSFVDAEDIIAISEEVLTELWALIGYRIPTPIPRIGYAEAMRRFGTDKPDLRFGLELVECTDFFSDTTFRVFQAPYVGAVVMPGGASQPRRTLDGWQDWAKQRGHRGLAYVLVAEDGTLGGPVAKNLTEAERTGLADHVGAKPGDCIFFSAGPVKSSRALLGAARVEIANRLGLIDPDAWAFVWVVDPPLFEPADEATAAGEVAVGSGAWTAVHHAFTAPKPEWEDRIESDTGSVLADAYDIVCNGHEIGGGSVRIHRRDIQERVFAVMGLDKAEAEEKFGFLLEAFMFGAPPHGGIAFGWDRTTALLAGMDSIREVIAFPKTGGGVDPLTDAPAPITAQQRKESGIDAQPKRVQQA
Experiment: Assay for Asp RNA synthetase-1 from Mycobacterium tuberculosis
Assay type: functional
Set-up: scale not given: direction of the effect not stated beside the values
Conditions: 30 µM

SMILES	Percent Effect [%]
CC1c2ncc(Cn3cncn3)n2CCN1C(=O)C1CCOCC1 (stereo not given)	3.23
Cc1cccc(C(=O)N2C[C@@H]3OCCN(c4ncccn4)[C@@H]3C2)n1	2.48
CC(=O)N1CCO[C@@H]2CN(C(=O)c3cc(C)oc3C)CC[C@@H]2C1	4.81
CS(=O)(=O)N1CCC(C(=O)NC(Cc2ccsc2)c2nccs2)CC1 (stereo not given)	-5.91
Cc1cc2c(=O)n3c(nc2s1)CCN(C(=O)c1scnc1C)CC3	-1.56
Cc1ccc(N2CCCC(NCc3cscn3)C2)nn1 (stereo not given)	10.3
Cn1cccc1C(=O)N1CCn2cc(CNC(=O)CC3CC3)nc2C1	-0.0735
CN(Cc1ccc(F)cc1)C(=O)NCC1(N2CCOCC2)CCSC1 (stereo not given)	-1.08
Cc1ccc(O)c(CNC2CCc3nc(C(C)C)nn3C2)n1 (stereo not given)	2.88
Cc1cc(C(=O)N2CCCC2c2nnc3n2CCCCC3)no1 (stereo not given)	-2.81
Cc1ccccc1N1CCCN(C(=O)CCCS(N)(=O)=O)CC1	6.58
CS(=O)(=O)CC(=O)N1C[C@H]2CCC[C@@]2(COCc2ccccn2)C1	4.11
COc1ccc(S(=O)(=O)N2CCCC3(CCCN3S(C)(=O)=O)C2)cc1 (stereo not given)	-2.13
O=C(c1ccnnc1)N1C[C@H]2CCC[C@@]2(COCC2CCOCC2)C1	3.07
Cc1csc2ncc(-c3ccnc(N4CCN(C)CC4)n3)c(=O)n12	1.78
O=C1[C@@H]2CCN(Cc3ccoc3)C[C@@H]2OCCN1Cc1cccnc1	-0.368
CCc1nc(CNCC2CCCN2c2cc(NC)ncn2)cs1 (stereo not given)	-0.456
O=C(CCn1ccccc1=O)Nc1ccc(I)cc1	8.05
CC(C)c1nc2n(n1)CC(NCc1ncc(-c3ccccc3)o1)CC2 (stereo not given)	-5.88
O=C(NC1(c2cccc(F)c2)CCOCC1)c1ccccn1	-1.19

SMILES	Percent Effect [%]
O=S(=O)(NCc1ccccc1Cn1cncn1)C1CCCC1	1.56
CCc1cnc2c(c1Nc1ccncc1)c(=O)n(C)c(=O)n2C	0.918
COCCN1CCN(CCCS(=O)(=O)c2ccccc2)CC1C (stereo not given)	-4.25
Cc1nc(C)n(CC2CCCN2Cc2cc(C)on2)n1 (stereo not given)	8.96
CCC1CN(CCC(=O)N(C)C)CCN1CCOC (stereo not given)	2.89
O=C(CCc1ccccc1)Nc1ncccc1OC(F)F	-3.26
CCN(C)c1ncnc2c1CCN(C(=O)c1ccno1)CC2	7.02
CCc1nc(CN2CCCN(C(=O)c3c(C)noc3C)CC2)cs1	1.9
CCCS(=O)(=O)NCc1cccnc1OCC	-1.52
Cc1nc(C)n(CC2CCCN(CCc3ccccn3)C2)n1 (stereo not given)	-0.8
CCN(CC)C(=O)c1ccn(COc2ccccc2)n1	-2.64
CCOC(=O)C1CCN(C(=O)Cn2ccc3cc(Br)ccc32)CC1	-2.06
Cc1cc(-c2cnc(NCc3cccnc3)nc2C(C)(C)C)on1	2.07
CC(=O)N1CCN(c2ccc3ccc(C(=O)NC4CCCC4)cn23)CC1	-0.91
c1ccc(Cn2cc3c(n2)C(CNCc2ccco2)OCC3)nc1 (stereo not given)	6.18
Cc1nccn1-c1cccc(C2CCCN(C(=O)c3cc[nH]n3)C2)n1 (stereo not given)	-0.309
COC(=O)CS(=O)(=O)CCC(=O)N1CCCC1c1ccsc1 (stereo not given)	-1.34
CN1CC(=O)N(c2cccnc2)CC12CCN(C(=O)C1CCCCC1)C2 (stereo not given)	6.7
CCCS(=O)(=O)N1CCN(c2cc(-n3cnc(C)c3C)nc(C)n2)CC1	-3.39
O=S(=O)(NCC1CCOc2ccccc2C1)N1CCOCC1 (stereo not given)	6.99

Biological target: Shiga toxin 2 (Escherichia coli O157:H7) (UniProt P09385+P09386)
Experiment: E. coli 0.157:H7 Shiga Toxin SOP - stx2 screening assay
Assay type: functional
Set-up: scale not given: direction of the effect not stated beside the values
Conditions: 30 µM

SMILES	Percent Effect [%]
CC1c2ncc(Cn3cncn3)n2CCN1C(=O)C1CCOCC1 (stereo not given)	-10.6
Cc1cccc(C(=O)N2C[C@@H]3OCCN(c4ncccn4)[C@@H]3C2)n1	2.47
CC(=O)N1CCO[C@@H]2CN(C(=O)c3cc(C)oc3C)CC[C@@H]2C1	-5.49
CS(=O)(=O)N1CCC(C(=O)NC(Cc2ccsc2)c2nccs2)CC1 (stereo not given)	16.3
Cc1cc2c(=O)n3c(nc2s1)CCN(C(=O)c1scnc1C)CC3	0.428
Cc1ccc(N2CCCC(NCc3cscn3)C2)nn1 (stereo not given)	15.1
Cn1cccc1C(=O)N1CCn2cc(CNC(=O)CC3CC3)nc2C1	-50.9
CN(Cc1ccc(F)cc1)C(=O)NCC1(N2CCOCC2)CCSC1 (stereo not given)	-43.8
Cc1ccc(O)c(CNC2CCc3nc(C(C)C)nn3C2)n1 (stereo not given)	1.45
Cc1cc(C(=O)N2CCCC2c2nnc3n2CCCCC3)no1 (stereo not given)	-2.64
Cc1ccccc1N1CCCN(C(=O)CCCS(N)(=O)=O)CC1	-25.7
CS(=O)(=O)CC(=O)N1C[C@H]2CCC[C@@]2(COCc2ccccn2)C1	-6.39
COc1ccc(S(=O)(=O)N2CCCC3(CCCN3S(C)(=O)=O)C2)cc1 (stereo not given)	0.605
O=C(c1ccnnc1)N1C[C@H]2CCC[C@@]2(COCC2CCOCC2)C1	-0.366
Cc1csc2ncc(-c3ccnc(N4CCN(C)CC4)n3)c(=O)n12	-20.6
O=C1[C@@H]2CCN(Cc3ccoc3)C[C@@H]2OCCN1Cc1cccnc1	-11.5
CCc1nc(CNCC2CCCN2c2cc(NC)ncn2)cs1 (stereo not given)	-5.66
O=C(CCn1ccccc1=O)Nc1ccc(I)cc1	-26.1
CC(C)c1nc2n(n1)CC(NCc1ncc(-c3ccccc3)o1)CC2 (stereo not given)	-9.35
O=C(NC1(c2cccc(F)c2)CCOCC1)c1ccccn1	-49.2

SMILES	Percent Effect [%]
O=S(=O)(NCc1ccccc1Cn1cncn1)C1CCCC1	-9.86
CCc1cnc2c(c1Nc1ccncc1)c(=O)n(C)c(=O)n2C	-8.05
COCCN1CCN(CCCS(=O)(=O)c2ccccc2)CC1C (stereo not given)	-5.54
Cc1nc(C)n(CC2CCCN2Cc2cc(C)on2)n1 (stereo not given)	8.12
CCC1CN(CCC(=O)N(C)C)CCN1CCOC (stereo not given)	22.5
O=C(CCc1ccccc1)Nc1ncccc1OC(F)F	-5.61
CCN(C)c1ncnc2c1CCN(C(=O)c1ccno1)CC2	-5.46
CCc1nc(CN2CCCN(C(=O)c3c(C)noc3C)CC2)cs1	-25.2
CCCS(=O)(=O)NCc1cccnc1OCC	-6.28
Cc1nc(C)n(CC2CCCN(CCc3ccccn3)C2)n1 (stereo not given)	-46.3
CCN(CC)C(=O)c1ccn(COc2ccccc2)n1	4.36
CCOC(=O)C1CCN(C(=O)Cn2ccc3cc(Br)ccc32)CC1	-21.9
Cc1cc(-c2cnc(NCc3cccnc3)nc2C(C)(C)C)on1	2.89
CC(=O)N1CCN(c2ccc3ccc(C(=O)NC4CCCC4)cn23)CC1	-45
c1ccc(Cn2cc3c(n2)C(CNCc2ccco2)OCC3)nc1 (stereo not given)	-26.1
Cc1nccn1-c1cccc(C2CCCN(C(=O)c3cc[nH]n3)C2)n1 (stereo not given)	-32.7
COC(=O)CS(=O)(=O)CCC(=O)N1CCCC1c1ccsc1 (stereo not given)	-0.403
CN1CC(=O)N(c2cccnc2)CC12CCN(C(=O)C1CCCCC1)C2 (stereo not given)	-1.32
CCCS(=O)(=O)N1CCN(c2cc(-n3cnc(C)c3C)nc(C)n2)CC1	-17.5
O=S(=O)(NCC1CCOc2ccccc2C1)N1CCOCC1 (stereo not given)	-16
